# Reference: publication PMC12136788
# Whole data set: some 24,000 sequences, median “enrichment r” near 0.99, cut for the highest 2% near 3.7. Only a sample is shown.
# T1: UNK ZnF1-3 (human, UniProt Q9C0B0 31-174)
# T1 sequence: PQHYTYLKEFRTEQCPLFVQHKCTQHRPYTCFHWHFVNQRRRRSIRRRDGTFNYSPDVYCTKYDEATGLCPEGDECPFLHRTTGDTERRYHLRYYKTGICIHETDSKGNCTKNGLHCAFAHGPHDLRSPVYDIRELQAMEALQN
# B1: chr1:163117127:163117128:-_ENSG00000143248_ENST00000313961|hu_mus|hu_hu_hu_mus_False|78_98 (ssRNA)
# RNA: GGGAGUUCUACAGUCCGACGAUCUGCUACAAAGGAUGGAGGAAAUAUCACAGGGCAUGAUUUCAUAGCCUGACCAGAUGACUACUUGAUUAGCUCCUUAUAAAAUUCAGAGCGCACAAAGCGGGGCAGAGAAUCCUUCUCCAUCAACAGAGGAUUGAGCAUCA
# B2: chr3:131220538:131220539:-_ENSG00000114686_ENST00000264995|hu_mus|motif|central (ssRNA)
# RNA: GGGAGUUCUACAGUCCGACGAUCUUCUUCAGAAAGAUGUUCAUCCCACCAAGUACUACUCUUGCUGUGGAGAUUUCGGACAAAGAACAAGAUAUUCUUUCUUCUCUCUAAGCCGGGGUCAGCACCUAGGCCUCUGGCGCCACACAACAGAGGAUUGAGCAUCA
# B3: chr6:82862619:82862620:-_ENSMUSG00000000627_ENSMUST00000000641|mus_mus|FALSE|FALSE (ssRNA)
# RNA: GGGAGUUCUACAGUCCGACGAUCAACCUGCUUGUAAUUUCCUACACACUUUUCUGGGUUCCUUUUGUCAUCCCUCAAUAGCUAGAAUGUUGUGAAGUUCAUUUUAAAUGGAAGCCAAGGAAAGAGGGCUCAGCCUCCACUCCACAACAGAGGAUUGAGCAUCA
# B4: chr4:107545374:107545375:+_ENSMUSG00000028613_ENSMUST00000106731|mus_mus|FALSE|FALSE (ssRNA)
# RNA: GGGAGUUCUACAGUCCGACGAUCGUUGAUGGAUAGCCACAAAGCAUAAUUUUAUUUACAAAAAAAUCAAGCCCCUCAAACCUAAAAAAGCUCUCAACUCAAACAUCCUCUGUAAAUACUGUAUUCAAAUGAUGAGUGAAGUUUCAACAGAGGAUUGAGCAUCA
# B5: chr1:174973770:174973771:+_ENSG00000116161_ENST00000406752|hu_mus|FALSE|FALSE (ssRNA)
# RNA: GGGAGUUCUACAGUCCGACGAUCGAGUUCCGUCUCAAUCUUGGACUUUUCACUUGUAAGAGUAUCACGUAGUCUUUUCCUAGUGGACUUUUCCAGCAAUACUUUGACCUCUUCUAGGUCUUUCUGCAACUCUUCCAAAACGGACAACAGAGGAUUGAGCAUCA
# B6: chr22:19452774:19452775:-_ENSG00000070010_ENST00000399523|hu_hu|hu_hu_hu_mus_False|1_68 (ssRNA)
# RNA: GGGAGUUCUACAGUCCGACGAUCCUUCUCAUUGUAGUUGAUAGCAAUCACAUCUCCAGUCGUCAGACAGGCAAAGUUUCUCAAUGCAUUUUCUAAUACCGCUUUAGGGUUGGUAAUAUCCAGGAAGUCUGGGCUCUGAGGUUGCAACAGAGGAUUGAGCAUCA
# B7: 64993253_64993373_409_3pUTR_ENSMUSG00000029920_ENSMUST00000031984|mouse|control|control (ssRNA)
# RNA: GGGAGUUCUACAGUCCGACGAUCCUUCAGCACUAAGAGAAAUUGGUGACGAAGGACGGGCCUGGGAGGGCUGAGGGGCUGCUUCGGGUGCUUCCUCAAUCUUACUCCUUUUCUCAAAGCGAAAACGGUCCAAGUUGAAAAGAUCAACAGAGGAUUGAGCAUCA
# B8: chr2:160855017:160855018:-_ENSMUSG00000057133_ENSMUST00000039782|mus_hu|FALSE|FALSE (ssRNA)
# RNA: GGGAGUUCUACAGUCCGACGAUCAUCCUUUUCGAGCUCUUCCAUUGUGGCCCAUUUACAAUGUAAGUAGGAAAAAUUUCUAUACUUAACGUAGAACAGCUCCAAGUCGAACGGAGGUUCUCCUGGGUGAACCUCCUGGACAGUCAACAGAGGAUUGAGCAUCA
# B9: chr14:63761926:63761927:+_ENSMUSG00000021939_ENSMUST00000006235|mus_mus|FALSE|FALSE (ssRNA)
# RNA: GGGAGUUCUACAGUCCGACGAUCCUGCCAAUGUCAAGCAGAGGGAGAAUUGGUUUAUUGGCACAGACAUUCCUUGUUAAACUACAGGGUUAAGUGGUAACUACAACAAAAAGCAAGUUUUUUUUUCCAGACUAGUUUCAUUGUCAACAGAGGAUUGAGCAUCA
# B10: chr1:23381596:23381597:+_ENSG00000004487_ENST00000356634|hu_hu|motif|central (ssRNA)
# RNA: GGGAGUUCUACAGUCCGACGAUCAGUUGGUAGGGGUUUUAUCCUCUUAUAGAUGCCGAAGUUGAUAAGACCAUGACGCUCGGAAUAACUGUGAACUCGGUGGACAAGCACAGUAUCACUGUUAUAAGGUGCUUCUAAUUGUUGCAACAGAGGAUUGAGCAUCA
# B11: chr1:220276048:220276049:+_ENSG00000067704_ENST00000302637|hu_hu|hu_hu_hu_mus_True|18_88 (ssRNA)
# RNA: GGGAGUUCUACAGUCCGACGAUCGCAAAUUGCCUGGUUGGCGGGAAUCGUCCAAGGCUGGGUGGUCCAAACUAAAACGCUAACAGGGGAUGAGGCAUCUGUAAGAGACUCCAACUUUGGAGAAGGCCUCAGGAGGGGGAAUCUCAACAGAGGAUUGAGCAUCA
# B12: chr11:111909998:111909999:+_ENSG00000150768_ENST00000533297|hu_hu|FALSE|FALSE (ssRNA)
# RNA: GGGAGUUCUACAGUCCGACGAUCACCCUUCCCUUUGGUCCAGCAGGAGUAGCUGGGCAGGGUGCUGAAGGUGUAGGAGCUAAAGGCUGGGGAGUUGGAGGAACAGCGGCCACCGGGGGUGGGGUAGGUGGUGGCACUUGUGGUCAACAGAGGAUUGAGCAUCA
# B13: 91020203_91021877_1494_CDS_ENSMUSG00000030091_ENSMUST00000032179|mouse|control|control (ssRNA)
# RNA: GGGAGUUCUACAGUCCGACGAUCCAUGACCCCCUUGACGGUGACUGUGGCAACCAUGGAGCUUGACGAAGACCAGCUGAAGUUCCCACUGCCCCCAUGGGCCUUUAUGGUAUACUGAUAGGCGCCUGUCUUUGGUUGCCAUGGCAACAGAGGAUUGAGCAUCA
# B14: chr7:7679991:7679992:-_ENSG00000106399_ENST00000396682|hu_hu|hu_hu_hu_mus_False|88_98 (ssRNA)
# RNA: GGGAGUUCUACAGUCCGACGAUCUGGGAUGAAUCUUUUCCAGCCUCCCUACGAAGCACACGGGCCGGUCGAUAUACUGUGGUAACAUGCUGGCGUUGACGCGCGCUUUGGGGAGCUGCAUUAUGUCCUCCAUGAUUCUGCCGCCAACAGAGGAUUGAGCAUCA
# Target: T1, UNK ZnF1-3
# Test: nsRBNS (natural sequence RNA bind-n-seq); RBNS binding buffer (assumed for nsRBNS): 25 mM Tris pH 7.5, 150 mM KCl, 3 mM MgCl2, 0.01% Triton X-100, 500 ug/ml BSA, 20 U/ml SUPERase-In, 4 C; UNK is unkempt and MSI1 is Musashi-1; names of the RNAs are library labels; protein concentration not given here; high values mean tight binding
row,Binder,binding signal
1,B1,1.46 enrichment R
2,B2,0.785 enrichment R
3,B3,0.841 enrichment R
4,B4,1.47 enrichment R
5,B5,0.405 enrichment R
6,B6,1.02 enrichment R
7,B7,1.21 enrichment R
8,B8,0.672 enrichment R
9,B9,1.12 enrichment R
10,B10,0.878 enrichment R
11,B11,2.21 enrichment R
12,B12,1.76 enrichment R
13,B13,0.642 enrichment R
14,B14,0.573 enrichment R
